Over roughly 68,000 sequences, “fluorescence intensity (a.u.)” has its median near 9,100; the highest 2% begin near 16,000. The sample holds the highest values, similar sequences and a random draw of the others, so the mix is not that of the screen.

OsWRKY34, sequence (Q0JBA9 entry or part of it): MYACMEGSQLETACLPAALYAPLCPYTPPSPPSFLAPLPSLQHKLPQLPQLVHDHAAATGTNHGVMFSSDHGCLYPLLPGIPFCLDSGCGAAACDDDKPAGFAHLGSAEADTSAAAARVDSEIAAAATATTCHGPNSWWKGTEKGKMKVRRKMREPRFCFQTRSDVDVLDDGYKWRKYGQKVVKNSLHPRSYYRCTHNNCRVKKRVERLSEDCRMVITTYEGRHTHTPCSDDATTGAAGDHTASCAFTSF

This assay has as its target OsWRKY34 (Oryza sativa, UniProt Q0JBA9 1-250). Nature of the assay: protein-binding microarray (RPBM); PBS, 2% BSA, 51.3 ng/ul salmon testes DNA, 50 uM zinc acetate, 200 nM TF, 25 C, 1 h; high values mean tight binding. The conditions noted are these: protein: recombinant; tags: N-terminal polyhistidine and DsRed monomer fusion (pET32a); label: CyDye5-dUTP incorporated in the synthesized complementary strand; 3' TTTTT single-stranded linker to array surface; dsDNA, one strand shown. The method, boiled down:
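An Axon 4000B scanner gave the binding signal as per-feature fluorescence intensity in arbitrary units. This followed washing of a custom Agilent array that had been incubated for 1 h at 25 °C with 200 nM protein in PBS, 2% BSA, salmon testes DNA and 50 µM zinc acetate. The proteins were transcription factors fused at the N-terminus to polyhistidine and DsRed, expressed in E. coli BL21-CodonPlus and purified on Ni–NTA.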
Consider “GCCCCATCCACCGCACCACACGTCTCTTTTTTTCGCGACTCGGAGTCACCTAGTGCAG”, for which the binding signal is 14600 fluorescence intensity (a.u.).

For “CTGAAGATTGGATCTAAACTTTGTATCTAAACACAGCCATCGGAGTCACCTAGTGCAG”, the binding signal is 64300 fluorescence intensity (a.u.).

Regarding “TCGTCGGTGGTGTGGGGAGGAGAAGATGGCCGGAGAGGAACGGAGTCACCTAGTGCAG”, the binding signal was 15000 fluorescence intensity (a.u.).

With “TGACGCCGTTGACTTTTTCTCACATGTTTGACTATTCGTCCGGAGTCACCTAGTGCAG”, the binding signal is 49100 fluorescence intensity (a.u.).

For the sequence “CCACACTCCTCGCTCGCCTGCCTCTCTGTTCTTAATTAGCCGGAGTCACCTAGTGCAG”, the binding signal was 8750 fluorescence intensity (a.u.).

Consider “CTTATTTCTTTTCCAGTTAGGCATATATTATCTGTTTTCTCGGAGTCACCTAGTGCAG”, for which the binding signal was 8700 fluorescence intensity (a.u.).

“CCTTTTGTCAGTCTAGCCAAAGATCTAGGATCTTCAACACCGGAGTCACCTAGTGCAG”: the binding signal is 8100 fluorescence intensity (a.u.).

“CCAATGATATGTGCCGAAGTTGTATTTATCGAGAGATATTCGGAGTCACCTAGTGCAG”: the binding signal was 9850 fluorescence intensity (a.u.).

On to “CGCCGTTGACTTTTTTAAATATGTTTGACCGTTCGTCTTACGGAGTCACCTAGTGCAG”, for which the binding signal is 39400 fluorescence intensity (a.u.).

On to “ACACCGTTGACTTTTTAGTACGTATTTGACCATTCGTCTTCGGAGTCACCTAGTGCAG”, for which the binding signal was 36700 fluorescence intensity (a.u.).

“CGATCTCAGCTGTCACTCACTATGTGGTTCATCTAACTGACGGAGTCACCTAGTGCAG”: the binding signal was 9510 fluorescence intensity (a.u.).

In the case of “CTCTCGTGGTGTGGTGTGGACAAGAAAGGAAGGAAAGATGCGGAGTCACCTAGTGCAG”, the binding signal was 8700 fluorescence intensity (a.u.).

In the case of “ACGTTGGATTGGTGGTGGACGGGCGCGATGGGTTGGGGTGCGGAGTCACCTAGTGCAG”, the binding signal was 9930 fluorescence intensity (a.u.).

For the sequence “CCCGCGTCTCGGCCCTCTCCGTCCTCGTTGCTTCCGACGCCGGAGTCACCTAGTGCAG”, the binding signal was 8780 fluorescence intensity (a.u.).

Turning to “ATATATATATATATATATATATATATATATATGTATGTATCGGAGTCACCTAGTGCAG”, the binding signal is 10100 fluorescence intensity (a.u.).

As for “CCTCCGTCCCTAAATATTCGACGCCGTTGACTTTTTTAAACGGAGTCACCTAGTGCAG”, the binding signal is 21700 fluorescence intensity (a.u.).

As to “TGAGAAAGAGAGAGAGAGGGAGATGGCTGGGGAGACGGGGCGGAGTCACCTAGTGCAG”, the binding signal was 9660 fluorescence intensity (a.u.).

As for “TAATGTCCCTATTTTGTTATAGTGTTCCTCCAATAATCTGCGGAGTCACCTAGTGCAG”, the binding signal was 8290 fluorescence intensity (a.u.).

As for “GAGGAGGGGAGAAACGGGAGGTTGGTGGTGGTGGTGGAGGCGGAGTCACCTAGTGCAG”, the binding signal is 15200 fluorescence intensity (a.u.).

As for “TTCATCTCACGTACTGTTCTTTTGCCTCTCGCTAGCTCGTCGGAGTCACCTAGTGCAG”, the binding signal was 9220 fluorescence intensity (a.u.).

For “CAAACAAAATGGGTTTCTTCTTACGGTTGTGGGCTTTTTCCGGAGTCACCTAGTGCAG”, the binding signal was 17400 fluorescence intensity (a.u.).

As to “TCGTTGACTTTCTTGCCGTCTCGCCGCCGCCGCCGCCATGCGGAGTCACCTAGTGCAG”, the binding signal was 23600 fluorescence intensity (a.u.).

Regarding “AAAGATCGCTTTTTCCGTGGTAGGCTTCTCCATTTTATTTCGGAGTCACCTAGTGCAG”, the binding signal is 10700 fluorescence intensity (a.u.).

Consider “TTCGTTTTGACTTTTTTCTTAGTAAAACTTTTATGTTTGACGGAGTCACCTAGTGCAG”, for which the binding signal was 11600 fluorescence intensity (a.u.).

Regarding “TAGTCCACCTTTTATTACCCAAGTTTCAATTTGGACCACCCGGAGTCACCTAGTGCAG”, the binding signal was 9740 fluorescence intensity (a.u.).

As for “CTCTCTACGGCTAGCTACTCCCATTTGTGGTCAACACCTCCGGAGTCACCTAGTGCAG”, the binding signal is 10500 fluorescence intensity (a.u.).

Turning to “CACCGTTGACTTTTTGACCAACGTTTGACCCTTTGTTTTACGGAGTCACCTAGTGCAG”, the binding signal was 57700 fluorescence intensity (a.u.).

For the sequence “TTTGCATTTATTTTTCATTGTTTCCGTCACTTTAGAAATTCGGAGTCACCTAGTGCAG”, the binding signal was 8260 fluorescence intensity (a.u.).

Take “TAGAGGTGGGCGGTAGGGGCTATTTCTGCAATTTTTTGGTCGGAGTCACCTAGTGCAG”: the binding signal is 9680 fluorescence intensity (a.u.).

As for “GGGTGTTTTCAGACGGAGAGAGGCGGCGGCGGCGGCGGGGCGGAGTCACCTAGTGCAG”, the binding signal was 18500 fluorescence intensity (a.u.).

As to “TACATTGTTAGTACTGTTTGGTGTAACTATTTTTTTATAACGGAGTCACCTAGTGCAG”, the binding signal was 8180 fluorescence intensity (a.u.).

On to “TCTACGAGGGTTTTTGCGCTTTTGTTGCTCTCCGCTCCGCCGGAGTCACCTAGTGCAG”, for which the binding signal is 8160 fluorescence intensity (a.u.).

As to “TTCCTCCATCCATTTTGTCAACTCCTCTCCGCTTTTCATCCGGAGTCACCTAGTGCAG”, the binding signal is 9640 fluorescence intensity (a.u.).

Turning to “GGGTGTTATGAGTTGTGTTTGCTGTAGCTTGTCAGCTGTTCGGAGTCACCTAGTGCAG”, the binding signal is 10600 fluorescence intensity (a.u.).

“CTAAATATTTAACGCTGTTGACTTTTTAAAACATATTTGACGGAGTCACCTAGTGCAG”: the binding signal was 9280 fluorescence intensity (a.u.).

Regarding “GACACACGATTTCTTAAGGCTCATACTTTATGCTTGTCTACGGAGTCACCTAGTGCAG”, the binding signal is 11300 fluorescence intensity (a.u.).

“CACACCACACACTGATGCAACGGCACTTAAGCGCACGAAGCGGAGTCACCTAGTGCAG”: the binding signal is 8060 fluorescence intensity (a.u.).

For the sequence “ATCCCACCGTGGCGCCACCCTATTGGGCCCTACTCTTCAGCGGAGTCACCTAGTGCAG”, the binding signal is 8780 fluorescence intensity (a.u.).

In the case of “TTCTATTTTACCTCTCGTCTCTCTCCTCGCGGTCGCTTCTCGGAGTCACCTAGTGCAG”, the binding signal is 12800 fluorescence intensity (a.u.).

For “GACAACGGTCAAATATGTGCTAAAAAGTCAACGGTATCAACGGAGTCACCTAGTGCAG”, the binding signal was 11600 fluorescence intensity (a.u.).

In the case of “GATCCAAGAGTGGAGAAGGAGAGGGGTGGGGAGCCGGCGACGGAGTCACCTAGTGCAG”, the binding signal is 9460 fluorescence intensity (a.u.).

As to “TGTATGTGTGGTGTGTGTTCATGTGCATCCTGAATTTTACCGGAGTCACCTAGTGCAG”, the binding signal is 14200 fluorescence intensity (a.u.).

Values taken from publication PMC7819943, “Rice protein-binding microarrays: a tool to detect cis-acting elements near promoter regions in rice”.
